Only some compounds are listed: those with a hit (about 3.9% of all), similar ones and a draw of the others.
esBAF inh: blocks esBAF chromatin remodeling in mouse ES cells; Bmi1-luciferase knock-in reporter, 24 h; 100% = twice the neutral-well signal; reporter increase, % at 12.5 µM; actives 2% (n = 350,000); in the data active means activation above about 40%; inconclusive means no clear call, values can overlap the other calls;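 further: 0% = median of the plate's neutral control wells and 100% = double that signal; a rise in the Bmi1 reporter signal indicates esBAF inhibition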
HSF1 inh: HSF1 inhibition. NIH3T3-HGL HSE-luciferase, MG132-induced, luminescence 8 h; stronger effect = lower value. activity change, negative = inhibition, % at 7.5 µM (by protocol). actives 0.77% (n = 300,000). AID 2098;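 active means more than half of replicate wells show activity change below -50%, luminescence cut by over half; inconclusive means some wells, but at most half, below -50%; inactive means no replicate well below -50%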;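 further: luciferase reports HSF-1 transcriptional activity via heat shock element; 0% = median of DMSO wells and -100% = zero luminescence signal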
HSF-1 act: increases HSF-1 driven luciferase reporter signal; NIH3T3-HGL HSF-1 luciferase reporter, MG132, 8 h; 100% = twice DMSO control signal; AID 504408; activation, % at 9 µM; actives 1.7% (n = 300,000);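 active means mean replicate activation of at least 50% with a set share of replicates each reaching 50%; inconclusive means only one of those two conditions met; inactive means mean below 50% and too few replicates reaching it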;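 further: 0% = median of the neutral control wells and 100% = twice that signal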
Wnt act: activates Wnt/beta-catenin signaling in a reporter cell assay; activator, plate reader; activation, % at 9.35 µM; actives 1.2% (n = 300,000); in the data active means activation above about 30%, passing the limit was not always enough; inconclusive means no clear call, values can overlap the other calls;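 further: 0% = neutral control wells and 100% = positive control wells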
MITF act: MITF TRPM1 promoter activation in melanoma cells. SK-MEL-5 TRPM1-promoter luciferase, 24 h; % of positive control, neutral wells = 0. activation, % at 12.5 µM. actives 0.75% (n = 300,000). AID 588334;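 active means mean activation of at least 80% with every replicate also reaching 80%; inconclusive means mean reaches 80% but some replicate falls short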;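 further: 0% = neutral control wells and 100% = parthenolide positive control wells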
The depositor's hits bear a star; ? = inconclusive; . = no result given.

SMILES	esBAF inh	HSF1 inh	HSF-1 act	Wnt act	MITF act
CN(C)CCSc1nnc(-c2ccccc2)o1	16	1	34	24	.
CC(=O)N1N=C(c2ccccc2)CC1c1ccccc1[N+](=O)[O-] (configuration not stated)	.	76	109*	-1	10
CCOc1ccccc1NC(=O)Nc1ccc2c(c1)OCO2	.	5	16	7	22
C=CCSc1nnc(-c2ccc(Cl)cc2Cl)o1	4	28	57*	?	59
O=C(N/N=C/c1cccnc1)c1ccc2c(c1)OCCO2	.	-63*	-73	23	49
C[C@H](NC(=O)C[C@@H]1CC[C@H](NS(=O)(=O)c2cccc(F)c2)[C@H](CO)O1)c1ccccc1	-3	.	.	.	.
Cc1nc2cc(NC(=O)c3ccc(S(=O)(=O)N(C)c4ccccc4)cc3)ccc2o1	83*	2	7	1	10
Cc1ccc(O)c(NC(=O)c2noc3c2CCCCC3)c1	51*	25	31	27	25
CC(=O)c1cccc(NC(=S)NC(=O)c2cccc(Cl)c2)c1	.	37	56*	.	68
CCN(c1ccccc1)S(=O)(=O)c1ccc(Cl)c(NC(=O)COC(=O)c2ccc(Cl)c(N)c2)c1	.	-7	-18	0	-15
CC(CSc1nc2ccccc2s1)Cn1c(N2CCCC2)nc2c1c(=O)[nH]c(=O)n2C (configuration not stated)	8	22	56*	.	-10
COC(=O)c1cc(-c2ccc(Br)cc2)on1	-3	-1	-11	15	.
Cc1cccc(/C(N)=N/OC(=O)c2cccc3ccccc23)c1	49*	23	35	25	41
O=C(Nc1nc2ccccc2[nH]1)c1ccccc1O	.	40	?	42*	?
Cc1noc(C)c1NC(=O)Nc1ccc2c(c1)C(=O)N([C@H](C)CO)C[C@H](C)[C@@H](CN(C)Cc1ccc(C(=O)O)cc1)OCCCC[C@H](C)O2	2	.	.	.	.
Cc1cccc(NC(=O)c2cnn(-c3ccccc3)c2C)c1C	63*	19	30	0	.
COc1cccc(S(=O)(=O)Nc2ccc3c(c2)[C@H]2C[C@H](CC(=O)N4CCCCC4)O[C@H](CO)[C@H]2O3)c1	8	.	.	.	.
Cc1ccc(OCC(=O)Nc2sc3c(c2C#N)CCC3)cc1C	?	13	23	1	.
O=S(=O)(c1ccc(NC(=S)Nc2ccc3c(c2)OCO3)cc1)N1CCOCC1	45*	3	8	.	6
O=C(Nc1nc2ccc(F)cc2s1)c1ccc([N+](=O)[O-])o1	88*	.	.	71*	.
OC1CCCCC1Sc1nc2ccccc2s1 (configuration not stated)	53*	17	14	28	55
CC(C)(C)c1nc(SCC(=O)Nc2ccc(N3CCOCC3)cc2)c2ccccc2n1	3	27	58*	.	.
O=C(COc1ccc2ccccc2c1)NNC(=O)Nc1ccccc1F	-4	4	16	1	1
O=C(Nc1cccc(O)c1)c1noc2c1CCc1ccccc1-2	-33	6	15	.	15
Cc1cccnc1NC(=O)c1cc2ccccc2oc1=O	?	3	42	47*	12
SMILES	esBAF inh	HSF1 inh	HSF-1 act	Wnt act	MITF act
Cc1ccc(NCc2nc3ccccc3n2C)cc1	72*	8	11	.	.
COc1ccc(/C=C/c2nc(-c3ccccc3O)n[nH]2)cc1OC	62*	16	-7	24	143*
CC(C)NC(=O)N(C)C[C@H]1Oc2ccc(NC(=O)CCN3CCOCC3)cc2C(=O)N([C@@H](C)CO)C[C@@H]1C	7	.	.	.	.
CC(C)NC(=O)COc1ccc(S(=O)(=O)N(C)Cc2ccccc2)cc1	-6	5	17	44*	-4
CCn1c(COc2ccc(C)cc2)nnc1SCC(=O)Nc1ccc2c(c1)OCCO2	9	-71*	-76	.	0
COc1ccc(S(=O)(=O)N(C)C[C@@H]2Oc3ncc(C#CCN(C)C)cc3C(=O)N([C@H](C)CO)C[C@@H]2C)cc1	-3	.	.	.	.
C[C@H]1CN([C@@H](C)CO)S(=O)(=O)c2ccc(C3=CCCC3)cc2O[C@H]1CN(C)C(=O)c1cccnc1	1	.	.	.	.
COc1ccccc1NC(=S)N=Nc1c(O)[nH]c2ccc(Br)cc12	15	78	86*	-12	-20
O=C(Nc1ccc(F)c(Cl)c1)c1ccccc1NC(=O)C1CCCCC1C(=O)O (configuration not stated)	66*	.	.	4	.
COc1ccc(-c2coc3cc(O)cc(O)c3c2=O)cc1OC	54*	4	8	25	67
CC(C)NC(=O)N(C)C[C@H]1Oc2c(NC(=O)Nc3ccccc3)cccc2C(=O)N([C@@H](C)CO)C[C@@H]1C	2	.	.	.	.
CCC(=O)N1CCCCN2[C@H](C1)[C@H](c1ccc(C#Cc3cccnc3)cc1)[C@@H]2CO	-4	.	.	.	.
COc1cccc(-c2cc(C(=O)N3CCCCCC3)no2)c1	-21	7	13	41*	.
NS(=O)(=O)c1cccc(NC(=O)Nc2ccc(Cl)cc2)c1	.	10	30	19	39
CNC[C@H]1Oc2c(NS(=O)(=O)c3cn(C)cn3)cccc2C(=O)N([C@@H](C)CO)C[C@@H]1C	-5	.	.	.	.
O=C(Nc1ccc(C(=O)N2CCOCC2)cc1)c1cnn2c(C(F)F)cc(-c3ccccc3)nc12	.	13	54*	0	-3
C[C@@H]1CN([C@H](C)CO)S(=O)(=O)c2ccc(C3=CCCCC3)cc2O[C@@H]1CN(C)S(=O)(=O)c1ccc(F)cc1	-7	.	.	.	.
CC(C)c1ccc(C(O)c2cnc(C(C)C)n2C)cc1 (configuration not stated)	73*	14	15	8	40
O=c1[nH]c2ccccc2cc1-c1nnn(-c2ccccc2)n1	5	-10	-7	-4	-9
CO[C@H]1CN(C)C(=O)c2ccc(NC(=O)c3cccc(F)c3)cc2OC[C@H](C)N(C)C[C@H]1C	5	.	.	.	.
O=[N+]([O-])c1ccc(Sc2cccc3cccnc23)c2cccnc12	.	69	110*	8	-36
CC(=O)c1c(C)nc2ccccc2c1N	0	0	-5	.	3
COc1cccc(Cn2c(=O)sc3ccccc3c2=O)c1	.	46	81*	-3	32
CC(C)CC#Cc1cnc2c(c1)C(=O)N([C@@H](C)CO)C[C@H](C)[C@H](CN(C)C(=O)Cc1cccnc1)O2	5	.	.	.	.
COc1ccc2c(CC(=O)OCC(=O)N3CCc4ccccc43)coc2c1	-1	-5	-11	-3	.
CC1CC(=O)N(CC(=O)NCc2ccc3c(c2)OCO3)c2ccccc2S1 (configuration not stated)	-1	10	23	.	2
C[C@H]1CCCCO[C@H](CN(C)C(=O)c2ccccc2)[C@@H](C)CN([C@@H](C)CO)C(=O)c2cc(NS(=O)(=O)c3ccc(Cl)cc3)ccc2O1	-5	.	.	.	.
Clc1ccc(-c2cc3nc(NCc4cccc(Cl)c4)ccn3n2)cc1	76*	.	.	6	.

Screens as filed in PubChem.
